Consider twelve molecules from article PMC12529666, “Dysregulation of AGO2-miRNA dynamics underlies the AGO2-associated Lessel–Kreienkamp syndrome”.

The labels stand for the following.
B1: GTATCTTG (ssRNA)
RNA 1: GAGUUCUACAGUCCGACGAUCCCAACGUAUCUUGCACCUGGAAUUCUCGGGUGCCAA
RNA 2: UGGAGUGUGACAAUGGUGUUUG
DNA 1: GATCGTCGGACTGTAGAACTC
DNA 2: TTGGCACCCGAGAATTCCA
modifications: constant regions annealed to DNA blockers; guide miR-122 5' phosphate
B2: GCATTTCG (ssRNA)
RNA 1: GAGUUCUACAGUCCGACGAUCCCAACGCAUUUCGCACCUGGAAUUCUCGGGUGCCAA
RNA 2: UGGAGUGUGACAAUGGUGUUUG
DNA 1: GATCGTCGGACTGTAGAACTC
DNA 2: TTGGCACCCGAGAATTCCA
modifications: constant regions annealed to DNA blockers; guide miR-122 5' phosphate
B3: ATGTCCTG (ssRNA)
RNA 1: GAGUUCUACAGUCCGACGAUCCCAACAUGUCCUGCACCUGGAAUUCUCGGGUGCCAA
RNA 2: UGGAGUGUGACAAUGGUGUUUG
DNA 1: GATCGTCGGACTGTAGAACTC
DNA 2: TTGGCACCCGAGAATTCCA
modifications: constant regions annealed to DNA blockers; guide miR-122 5' phosphate
B4: ATACCCTG (ssRNA)
RNA 1: GAGUUCUACAGUCCGACGAUCCCAACAUACCCUGCACCUGGAAUUCUCGGGUGCCAA
RNA 2: UGGAGUGUGACAAUGGUGUUUG
DNA 1: GATCGTCGGACTGTAGAACTC
DNA 2: TTGGCACCCGAGAATTCCA
modifications: constant regions annealed to DNA blockers; guide miR-122 5' phosphate
B5: GTGTCTCG (ssRNA)
RNA 1: GAGUUCUACAGUCCGACGAUCCCAACGUGUCUCGCACCUGGAAUUCUCGGGUGCCAA
RNA 2: UGGAGUGUGACAAUGGUGUUUG
DNA 1: GATCGTCGGACTGTAGAACTC
DNA 2: TTGGCACCCGAGAATTCCA
modifications: constant regions annealed to DNA blockers; guide miR-122 5' phosphate
B6: GTGTCTTG (ssRNA)
RNA 1: GAGUUCUACAGUCCGACGAUCCCAACGUGUCUUGCACCUGGAAUUCUCGGGUGCCAA
RNA 2: UGGAGUGUGACAAUGGUGUUUG
DNA 1: GATCGTCGGACTGTAGAACTC
DNA 2: TTGGCACCCGAGAATTCCA
modifications: constant regions annealed to DNA blockers; guide miR-122 5' phosphate
B7: ATGCTTTG (ssRNA)
RNA 1: GAGUUCUACAGUCCGACGAUCCCAACAUGCUUUGCACCUGGAAUUCUCGGGUGCCAA
RNA 2: UGGAGUGUGACAAUGGUGUUUG
DNA 1: GATCGTCGGACTGTAGAACTC
DNA 2: TTGGCACCCGAGAATTCCA
modifications: constant regions annealed to DNA blockers; guide miR-122 5' phosphate
B8: ATGTCTCG (ssRNA)
RNA 1: GAGUUCUACAGUCCGACGAUCCCAACAUGUCUCGCACCUGGAAUUCUCGGGUGCCAA
RNA 2: UGGAGUGUGACAAUGGUGUUUG
DNA 1: GATCGTCGGACTGTAGAACTC
DNA 2: TTGGCACCCGAGAATTCCA
modifications: constant regions annealed to DNA blockers; guide miR-122 5' phosphate
B9: ACATTCTA (ssRNA)
RNA 1: GAGUUCUACAGUCCGACGAUCCCAACACAUUCUACACCUGGAAUUCUCGGGUGCCAA
RNA 2: UGGAGUGUGACAAUGGUGUUUG
DNA 1: GATCGTCGGACTGTAGAACTC
DNA 2: TTGGCACCCGAGAATTCCA
modifications: constant regions annealed to DNA blockers; guide miR-122 5' phosphate
B10: ACGCTTCG (ssRNA)
RNA 1: GAGUUCUACAGUCCGACGAUCCCAACACGCUUCGCACCUGGAAUUCUCGGGUGCCAA
RNA 2: UGGAGUGUGACAAUGGUGUUUG
DNA 1: GATCGTCGGACTGTAGAACTC
DNA 2: TTGGCACCCGAGAATTCCA
modifications: constant regions annealed to DNA blockers; guide miR-122 5' phosphate
B11: ATATTCCG (ssRNA)
RNA 1: GAGUUCUACAGUCCGACGAUCCCAACAUAUUCCGCACCUGGAAUUCUCGGGUGCCAA
RNA 2: UGGAGUGUGACAAUGGUGUUUG
DNA 1: GATCGTCGGACTGTAGAACTC
DNA 2: TTGGCACCCGAGAATTCCA
modifications: constant regions annealed to DNA blockers; guide miR-122 5' phosphate
B12: GTACCTTG (ssRNA)
RNA 1: GAGUUCUACAGUCCGACGAUCCCAACGUACCUUGCACCUGGAAUUCUCGGGUGCCAA
RNA 2: UGGAGUGUGACAAUGGUGUUUG
DNA 1: GATCGTCGGACTGTAGAACTC
DNA 2: TTGGCACCCGAGAATTCCA
modifications: constant regions annealed to DNA blockers; guide miR-122 5' phosphate

Chain of AGO2 L192P (Q9UKV8 whole entry L192P/S387D/S824A/S828D/S831D/S834A): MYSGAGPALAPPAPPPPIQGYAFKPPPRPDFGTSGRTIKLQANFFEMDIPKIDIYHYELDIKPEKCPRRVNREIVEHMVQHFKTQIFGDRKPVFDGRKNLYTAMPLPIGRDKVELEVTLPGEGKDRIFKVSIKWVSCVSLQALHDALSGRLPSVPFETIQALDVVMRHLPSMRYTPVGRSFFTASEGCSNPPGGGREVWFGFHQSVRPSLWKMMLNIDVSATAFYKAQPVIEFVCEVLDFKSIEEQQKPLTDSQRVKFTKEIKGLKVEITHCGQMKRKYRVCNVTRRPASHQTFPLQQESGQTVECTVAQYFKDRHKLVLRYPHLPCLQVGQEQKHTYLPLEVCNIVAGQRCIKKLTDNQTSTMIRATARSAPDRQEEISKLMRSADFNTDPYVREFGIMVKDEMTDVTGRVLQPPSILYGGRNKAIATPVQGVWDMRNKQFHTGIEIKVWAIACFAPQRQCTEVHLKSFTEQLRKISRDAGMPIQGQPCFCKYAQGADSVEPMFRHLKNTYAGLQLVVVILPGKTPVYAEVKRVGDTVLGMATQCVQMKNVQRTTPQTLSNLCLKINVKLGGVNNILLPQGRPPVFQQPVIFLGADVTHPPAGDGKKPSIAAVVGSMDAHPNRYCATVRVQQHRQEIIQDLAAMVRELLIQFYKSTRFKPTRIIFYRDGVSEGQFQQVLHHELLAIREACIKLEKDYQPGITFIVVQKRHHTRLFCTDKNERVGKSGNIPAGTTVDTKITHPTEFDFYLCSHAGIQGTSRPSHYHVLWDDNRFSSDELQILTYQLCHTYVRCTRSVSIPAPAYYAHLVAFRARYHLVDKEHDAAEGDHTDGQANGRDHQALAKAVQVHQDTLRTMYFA
Chain of AGO2 A367P (Q9UKV8 whole entry A367P/S387D/S824A/S828D/S831D/S834A): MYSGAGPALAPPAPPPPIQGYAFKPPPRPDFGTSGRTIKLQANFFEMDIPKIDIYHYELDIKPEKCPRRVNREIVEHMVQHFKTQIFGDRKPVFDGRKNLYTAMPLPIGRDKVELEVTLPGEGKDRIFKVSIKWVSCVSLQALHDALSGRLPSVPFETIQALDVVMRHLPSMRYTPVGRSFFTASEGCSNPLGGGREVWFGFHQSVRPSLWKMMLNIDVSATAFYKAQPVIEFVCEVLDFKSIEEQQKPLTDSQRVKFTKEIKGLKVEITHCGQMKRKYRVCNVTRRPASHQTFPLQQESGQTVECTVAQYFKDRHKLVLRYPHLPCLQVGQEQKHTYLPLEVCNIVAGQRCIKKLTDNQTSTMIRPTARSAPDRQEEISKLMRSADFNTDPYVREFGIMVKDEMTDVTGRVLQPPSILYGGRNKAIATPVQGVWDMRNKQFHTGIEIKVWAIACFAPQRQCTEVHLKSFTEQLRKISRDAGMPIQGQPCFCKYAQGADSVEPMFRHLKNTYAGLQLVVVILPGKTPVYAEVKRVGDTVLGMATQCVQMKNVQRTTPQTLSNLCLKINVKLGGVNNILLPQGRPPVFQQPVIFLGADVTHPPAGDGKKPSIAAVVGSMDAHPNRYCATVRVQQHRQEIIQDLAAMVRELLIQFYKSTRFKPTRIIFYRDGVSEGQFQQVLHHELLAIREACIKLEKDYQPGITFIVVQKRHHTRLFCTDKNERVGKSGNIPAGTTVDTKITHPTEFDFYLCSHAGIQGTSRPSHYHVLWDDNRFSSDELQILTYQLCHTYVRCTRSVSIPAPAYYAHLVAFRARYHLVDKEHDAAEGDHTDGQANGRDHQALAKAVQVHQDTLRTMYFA
Chain of AGO2 T357M (Q9UKV8 whole entry T357M/S387D/S824A/S828D/S831D/S834A): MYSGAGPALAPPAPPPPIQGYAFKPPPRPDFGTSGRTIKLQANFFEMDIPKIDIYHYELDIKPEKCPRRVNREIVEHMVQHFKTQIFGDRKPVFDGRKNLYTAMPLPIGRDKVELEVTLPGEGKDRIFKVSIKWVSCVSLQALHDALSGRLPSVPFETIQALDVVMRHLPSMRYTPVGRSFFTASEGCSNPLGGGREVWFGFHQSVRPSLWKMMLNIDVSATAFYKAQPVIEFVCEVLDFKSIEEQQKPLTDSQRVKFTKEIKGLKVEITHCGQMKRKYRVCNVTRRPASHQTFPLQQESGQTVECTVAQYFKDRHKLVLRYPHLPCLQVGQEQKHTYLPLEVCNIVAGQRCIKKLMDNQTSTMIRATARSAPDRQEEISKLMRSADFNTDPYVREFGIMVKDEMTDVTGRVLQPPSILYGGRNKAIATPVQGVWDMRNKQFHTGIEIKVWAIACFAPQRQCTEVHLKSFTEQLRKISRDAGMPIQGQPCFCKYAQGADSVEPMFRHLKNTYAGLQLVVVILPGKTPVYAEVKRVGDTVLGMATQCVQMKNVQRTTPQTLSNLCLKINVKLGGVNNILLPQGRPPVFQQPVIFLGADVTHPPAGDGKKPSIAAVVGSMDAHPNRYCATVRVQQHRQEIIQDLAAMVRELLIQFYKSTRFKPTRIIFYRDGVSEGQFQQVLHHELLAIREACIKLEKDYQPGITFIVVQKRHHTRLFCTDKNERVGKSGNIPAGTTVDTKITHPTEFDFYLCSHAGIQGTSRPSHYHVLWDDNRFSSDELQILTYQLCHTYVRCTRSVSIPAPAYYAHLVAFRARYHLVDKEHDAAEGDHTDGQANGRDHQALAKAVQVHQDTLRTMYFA
Chain of AGO2 F182del (Q9UKV8 other isoform, or with tags, fused parts or gaps S387D;S824A;S828D;S831D;S834A;del182-182): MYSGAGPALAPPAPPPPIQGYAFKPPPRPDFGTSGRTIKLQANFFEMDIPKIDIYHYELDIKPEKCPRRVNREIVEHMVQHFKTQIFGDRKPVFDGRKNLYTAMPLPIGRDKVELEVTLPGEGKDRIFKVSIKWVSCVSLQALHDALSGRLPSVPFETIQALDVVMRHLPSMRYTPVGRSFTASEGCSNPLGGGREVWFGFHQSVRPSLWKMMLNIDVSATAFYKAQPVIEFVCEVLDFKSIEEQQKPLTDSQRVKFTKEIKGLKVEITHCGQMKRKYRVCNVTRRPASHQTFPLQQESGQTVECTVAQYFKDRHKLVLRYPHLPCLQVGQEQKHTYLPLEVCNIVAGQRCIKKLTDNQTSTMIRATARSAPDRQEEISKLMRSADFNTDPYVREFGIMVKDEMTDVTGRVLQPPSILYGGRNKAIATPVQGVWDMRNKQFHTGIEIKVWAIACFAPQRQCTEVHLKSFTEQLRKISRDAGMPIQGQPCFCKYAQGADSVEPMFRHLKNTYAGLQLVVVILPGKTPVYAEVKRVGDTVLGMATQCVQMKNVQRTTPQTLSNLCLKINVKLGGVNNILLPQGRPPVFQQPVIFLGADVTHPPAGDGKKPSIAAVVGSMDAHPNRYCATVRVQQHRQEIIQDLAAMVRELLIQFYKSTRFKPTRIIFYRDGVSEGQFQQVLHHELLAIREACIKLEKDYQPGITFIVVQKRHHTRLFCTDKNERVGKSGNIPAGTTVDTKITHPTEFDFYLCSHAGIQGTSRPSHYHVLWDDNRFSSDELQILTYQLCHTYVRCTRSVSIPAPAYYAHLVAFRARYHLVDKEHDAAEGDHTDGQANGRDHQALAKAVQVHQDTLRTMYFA

The first test has as its target AGO2 L192P (Homo sapiens, UniProt Q9UKV8 1-859, L192P;S387D;S824A;S828D;S831D;S834A). Briefly: RNA Bind-n-Seq (nitrocellulose filter binding and sequencing); miR-122 guide loaded in AGO2; 60 min incubation; 30 mM Tris pH 8.0, 100 mM potassium acetate, 2 mM magnesium acetate, 0.5 mM TCEP, 0.005% NP-40, 0.01 mg/ml yeast tRNA; 3 nM AGO2-miR-122, 100 nM RNA library; 60; high values mean tight binding. The settings on record: protein: recombinant; tags: His6 (N-terminal, pFastBac HTA). Put shortly: (§1)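 His-tagged AGO2 was expressed in Sf9 insect cells by baculovirus, loaded with a synthetic guide RNA, and purified by Ni-NTA and a biotinylated capture oligo. Bound RNA was extracted, reverse-transcribed, barcode-amplified and Illumina-sequenced. Fold enrichment is each sequence's read fraction divided by its input-library read fraction.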
Consider B1, for which the binding signal was 0.32 fold enrichment over input.

Consider B2, for which the binding signal was 0.358 fold enrichment over input.

In the case of B3, the binding signal was 0.343 fold enrichment over input.

With B4, the binding signal is 0.364 fold enrichment over input.

On to B5, for which the binding signal is 0.345 fold enrichment over input.

Regarding B6, the binding signal is 0.335 fold enrichment over input.

Take B7: the binding signal is 0.354 fold enrichment over input.

On to B8, for which the binding signal was 0.316 fold enrichment over input.

Turning to B9, the binding signal was 0.493 fold enrichment over input.

On to B10, for which the binding signal was 0.346 fold enrichment over input.

As to B11, the binding signal was 0.389 fold enrichment over input.

As for B12, the binding signal is 0.347 fold enrichment over input.

The next test addresses AGO2 A367P (Homo sapiens, UniProt Q9UKV8 1-859, A367P;S387D;S824A;S828D;S831D;S834A). The test is described as above. The settings on record: protein: recombinant; tags: His6 (N-terminal, pFastBac HTA). Put shortly: as §1
In the case of B1, the binding signal is 0.127 fold enrichment over input.

As for B2, the binding signal is 0.127 fold enrichment over input.

On to B3, for which the binding signal was 0.122 fold enrichment over input.

In the case of B4, the binding signal is 0.126 fold enrichment over input.

On to B5, for which the binding signal is 0.125 fold enrichment over input.

Regarding B6, the binding signal is 0.131 fold enrichment over input.

As to B7, the binding signal was 0.12 fold enrichment over input.

As to B9, the binding signal was 0.178 fold enrichment over input.

For B10, the binding signal was 0.139 fold enrichment over input.

Regarding B11, the binding signal is 0.136 fold enrichment over input.

For the molecule B12, the binding signal is 0.128 fold enrichment over input.

The next test addresses AGO2 T357M (Homo sapiens, UniProt Q9UKV8 1-859, T357M;S387D;S824A;S828D;S831D;S834A). The test is described as above. The settings on record: protein: recombinant; tags: His6 (N-terminal, pFastBac HTA). An outline of the steps:
as §1
With B1, the binding signal was 0.448 fold enrichment over input.

Regarding B2, the binding signal is 0.486 fold enrichment over input.

B3: the binding signal was 0.425 fold enrichment over input.

In the case of B4, the binding signal is 0.522 fold enrichment over input.

As to B5, the binding signal is 0.468 fold enrichment over input.

Consider B6, for which the binding signal is 0.447 fold enrichment over input.

On to B7, for which the binding signal is 0.455 fold enrichment over input.

On to B8, for which the binding signal was 0.415 fold enrichment over input.

Take B9: the binding signal is 0.557 fold enrichment over input.

Regarding B10, the binding signal is 0.445 fold enrichment over input.

Consider B11, for which the binding signal was 0.541 fold enrichment over input.

On to B12, for which the binding signal was 0.482 fold enrichment over input.

The target of the next test is AGO2 F182del (Homo sapiens, UniProt Q9UKV8 1-859, S387D;S824A;S828D;S831D;S834A;del182-182). The test is described as above. The settings on record: protein: recombinant; tags: His6 (N-terminal, pFastBac HTA). Put shortly:
as §1
Regarding B9, the binding signal was 0.309 fold enrichment over input.
